Potency and outcome data for nine compounds are collected here from PubChem BioAssay (Tox21).

Inconclusive results are not listed. Unmarked numbers belong to inactive results. Calls of active or inactive are those of the source. Unless noted, calls follow the shape of the dose curve; as a rule, active = well fitted curve in the direction sought with a large enough effect in the repeat runs; inconclusive = weak or mixed curves; inactive = no such curve, though single readings can be large; an effect the other way counts as inactive or inconclusive.

The nature of experiment [1]: qHTS assay to identify small molecule agonists of the peroxisome proliferator-activated receptor delta (PPARd) signaling pathway - cell viability counter screen (AID 743211). Also: nearly all actives have a fitted effect of over 55% in size. The essentials:
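Counter screen for cytotoxicity run in parallel with the PPARd reporter screen. Beta-lactamase reporter HEK293H cells exposed to compounds 17 h; ATP-based CellTiter-Glo luminescence quantified viability.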
(In general: Quantitative high-throughput screening tests each substance at several concentrations.)

Experiment [2] deals with Peroxisome proliferator-activated receptor delta (Homo sapiens) (UniProt Q03181). Put plainly: qHTS assay to identify small molecule agonists of the peroxisome proliferator-activated receptor delta (PPARd) signaling pathway (AID 743212; calls by dose curve;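 also: HEK293H cells with PPARd UAS beta-lactamase reporter GeneBLAzer system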). The essentials:
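Beta-lactamase reporter read by fluorescence (LiveBLAzer B/G FRET, 2 h, room temperature). Test agents, in DMSO, incubated at 37 C with PPARd-bla HEK293H cells.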

Experiment [3] is described as follows: qHTS assay to identify small molecule antagonists of the peroxisome proliferator-activated receptor delta (PPARd) signaling pathway - cell viability counter screen (AID 743213). Also: nearly all actives have a fitted effect of over 50% in size. The method in brief:
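Viability counter-screen, qHTS format: PPARd-bla HEK293H, L165041 300 nM final, 17 h compound exposure at 37 C, CellTiter-Glo luminescence after 30 min RT.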

Experiment [4] concerns the target Peroxisome proliferator-activated receptor delta (Homo sapiens) (UniProt Q03181). The experiment in a line: qHTS assay to identify small molecule antagonists of the peroxisome proliferator-activated receptor delta (PPARd) signaling pathway (AID 743215; active = well fitted inhibition curve with a large enough effect in the signal ratio in the repeat runs, not every such curve was filed as active; the % refers to the signal ratio;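 also: cells stimulated with agonist L165041 at 300 nM final during compound exposure; series mostly up to about 62 µM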). The method in brief:
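Agonist L165041 (300 nM final) added with compound to PPARd-bla HEK293H UAS-bla reporter cells; 17 h incubation at 37 C. Read-out: LiveBLAzer FRET substrate, 2 h at room temperature, fluorescence intensity.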

A short description of experiment [5]: qHTS assay to identify small molecule agonists of the farnesoid-X-receptor (FXR) signaling pathway - cell viability counter screen (AID 743218). Also: nearly all actives have a fitted effect of over 45% in size. The method in brief: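 Viability counter screen in the same wells: CellTiter-Glo luminescence, 30 min room-temperature incubation, measured after the beta-lactamase read. Cells were GeneBLAzer FXR-UAS-bla HEK 293T, compound-treated 16 h at 37C.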

Experiment [6] has as its target Vitamin D3 receptor (Homo sapiens) (UniProt P11473). Put plainly: qHTS assay to identify small molecule agonists of the vitamin D receptor (VDR) signaling pathway (AID 743222; calls by dose curve). The essentials:
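Agonist mode, beta-lactamase reporter: fluorescence from LiveBLAzer B/G FRET substrate (2 h, room temperature) read after 16 h compound treatment at 37 C of VDR-bla cells, which were pre-incubated 4 h after seeding.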

Experiment [7] shares this target. Put plainly: qHTS assay to identify small molecule antagonists of the vitamin D receptor (VDR) signaling pathway (AID 743223; active = well fitted inhibition curve with a large enough effect in the signal ratio in the repeat runs, not every such curve was filed as active; the % refers to the signal ratio). The method in brief: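 Cells carrying a VDR-driven beta-lactamase reporter (VDR-bla) were co-treated with compound and 3 nM final 1alpha,25-dihydroxyvitamin D3 for 16 h at 37C; reporter activity was measured as FRET substrate fluorescence after 2 h at room temperature.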

A short description of experiment [8]: qHTS assay to identify small molecule agonists of the vitamin D receptor (VDR) signaling pathway - cell viability counter screen (AID 743224). Also: series mostly up to about 63 µM; nearly all actives have a fitted effect of over 50% in size. The method in brief: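 Counter screen run in the same wells as the VDR-bla reporter assay: CellTiter-Glo luminescence, 30 min at room temperature, after 16 h compound treatment at 37C of cells pre-plated for 4 h.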
A short description of experiment [9]: qHTS assay to identify small molecule antagonists of the vitamin D receptor (VDR) signaling pathway - cell viability counter screen (AID 743225). Also: nearly all actives have a fitted effect of over 50% in size. The method in brief:
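HEK293T VDR-bla; cpd + 1a,25-(OH)2D3 3 nM final, 16 h 37C/5% CO2; B/G FRET substrate 2 h RT; then CellTiter-Glo 30 min RT, luminescence.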

Experiment [10] in a line: qHTS assay to identify small molecule agonists of the NFkB signaling pathway (AID 1159509; active = well fitted curve in the direction sought with a large enough effect in the signal ratio in the repeat runs, not every such curve was filed as active; the % refers to the signal ratio; also: series mostly up to about 61 µM). The essentials: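 Beta-lactamase reporter assay run in quantitative high-throughput format on an NF-kB-responsive ME-180 line, with 5 hr compound treatment and a FRET-based blue/green fluorescence readout.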
Experiment [11] can be described thus: qHTS assay to identify small molecule agonists of the NFkB signaling pathway - cell viability counter screen (AID 1159515; calls by dose curve; also: series mostly up to about 61 µM; nearly all actives have a fitted effect of over 55% in size). The method in brief:
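Read by CellTiter-Glo luminescence (30 min, room temperature) in the wells also used for the beta-lactamase FRET read. ME-180 NFkB-bla cells at 2,000 per well were plated overnight, then exposed to compound for 5 hr at 37 C.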

Experiment [12] can be described thus: qHTS assay to identify small molecule agonists of the endoplasmic reticulum stress response signaling pathway (AID 1159516; active = well fitted activation curve with a large enough effect in the signal ratio in the repeat runs, not every such curve was filed as active; the % refers to the signal ratio). The method in brief:
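Ratiometric FRET readout (405 nm excitation; 460 and 530 nm emission) of a beta-lactamase gene driven by the ER stress response element, after 2 hr substrate loading. HeLa ESRE-bla cells were seeded overnight and treated with compounds for only 5 hr at 37 C.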

Experiment [13] is described as follows: qHTS assay to identify small molecule agonists of the endoplasmic reticulum stress response signaling pathway - cell viability counter screen (AID 1159517; calls by dose curve; also: series mostly up to about 61 µM; nearly all actives have a fitted effect of over 50% in size). The essentials: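 Cytotoxicity of test compounds toward ESRE-bla HeLa cells was assessed after 5 hr exposure. The luminescent CellTiter-Glo signal was measured 30 min after reagent addition.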
Experiment [14] is described as follows: qHTS assay to identify small molecule antagonists of the retinoid-related orphan receptor gamma (ROR-gamma) signaling pathway - cell viability counter screen (AID 1159520). Also: nearly all actives have a fitted effect of over 50% in size. The essentials: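 Tet-on ROR gamma CHO cells (1,000/well) were plated 4 hr, given compounds in DMSO for 2 hr at 37 C, then induced with 1 uM final doxycycline for 16 hr. Viability was read as ATP by CellTiter-Glo luminescence after 30 min.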

Experiment [15] concerns the target Nuclear receptor ROR-gamma (Homo sapiens) (UniProt P51449). The experiment in a line: qHTS assay to identify small molecule antagonists of the retinoid-related orphan receptor gamma (ROR-gamma) signaling pathway (AID 1159521; also: nearly all actives have a fitted effect of over 50% in size; also: potency is read from the fitted curve at half-maximal effect). The method in brief: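 Cells were plated, rested 4 h at 37 C, exposed to compounds for 2 h, then given 1 uM final doxycycline hyclate to induce RORγ expression. After 16 h, ONE-Glo luminescence from the ROR response element reporter was measured.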

A short description of experiment [16]: qHTS assay to identify small molecule agonists of the AP-1 signaling pathway - cell viability counter screen (AID 1159525; calls by dose curve; also: nearly all actives have a fitted effect of over 55% in size). The essentials:
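Each titration point was normalised to DMSO and tetra n-octyl ammonium bromide controls. The read was Cell Titer Glo luminescence after 30 min at RT, following 5 h compound exposure of ME-180 AP-1-bla cells at 37 °C.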

Experiment [17] in a line: qHTS assay to identify small molecule antagonists of the farnesoid-X-receptor (FXR) signaling pathway - cell viability counter screen (AID 743221; active = well fitted cell-killing curve with a large enough effect in the repeat runs, not every such curve was filed as active; also: nearly all actives have a fitted effect of over 50% in size). The essentials: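 Multiplexed counter screen: viability of FXR-bla HEK 293T cells under agonist stimulation by chenodeoxycholic acid (50 uM, final) and test compound for 16 h at 37 C, measured by CellTiter-Glo luminescence in the reporter wells.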

Experiment [18] deals with Bile acid receptor (Homo sapiens) (UniProt Q96RI1). The experiment in a line: qHTS assay to identify small molecule antagonists of the farnesoid-X-receptor (FXR) signaling pathway (AID 743217; active = well fitted inhibition curve with a large enough effect in the signal ratio in the repeat runs, not every such curve was filed as active; the % refers to the signal ratio). The method in brief:
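Antagonist mode: chenodeoxycholic acid at 50 uM final stimulates a UAS-driven beta-lactamase reporter in HEK 293T FXR-bla cells during 16 h, 37C compound exposure. Read-out is FRET substrate fluorescence after 2 h at room temperature.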

The target is the same in experiment [19]. Put plainly: qHTS assay to identify small molecule agonists of the farnesoid-X-receptor (FXR) signaling pathway (AID 743220; active = well fitted activation curve with a large enough effect in the signal ratio in the repeat runs, not every such curve was filed as active; the % refers to the signal ratio). The essentials: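 FXR-UAS-bla HEK 293T cells carrying a UAS-driven beta-lactamase reporter were plated for 5 h at 37C/5% CO2, then exposed to DMSO-dissolved Tox21 10K compounds for 16 h at 37C. A LiveBLAzer B/G FRET substrate was loaded for 2 h at room temperature before fluorescence reading.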

Sequence of Peroxisome proliferator-activated receptor delta (Homo sapiens) (Q03181 whole entry, looked up): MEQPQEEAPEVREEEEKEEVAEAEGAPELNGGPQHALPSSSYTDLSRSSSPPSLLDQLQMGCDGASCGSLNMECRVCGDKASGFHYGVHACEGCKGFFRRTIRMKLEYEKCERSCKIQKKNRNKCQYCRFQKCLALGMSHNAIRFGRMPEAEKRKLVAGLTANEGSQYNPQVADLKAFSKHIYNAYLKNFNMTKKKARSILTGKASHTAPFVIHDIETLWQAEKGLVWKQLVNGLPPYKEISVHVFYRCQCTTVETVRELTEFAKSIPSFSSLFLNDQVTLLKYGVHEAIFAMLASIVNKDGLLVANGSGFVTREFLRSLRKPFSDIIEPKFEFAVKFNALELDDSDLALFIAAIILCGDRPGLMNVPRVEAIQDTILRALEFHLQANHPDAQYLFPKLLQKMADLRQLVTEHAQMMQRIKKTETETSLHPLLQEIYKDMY
Sequence of Bile acid receptor (Homo sapiens) (Q96RI1 whole entry, looked up): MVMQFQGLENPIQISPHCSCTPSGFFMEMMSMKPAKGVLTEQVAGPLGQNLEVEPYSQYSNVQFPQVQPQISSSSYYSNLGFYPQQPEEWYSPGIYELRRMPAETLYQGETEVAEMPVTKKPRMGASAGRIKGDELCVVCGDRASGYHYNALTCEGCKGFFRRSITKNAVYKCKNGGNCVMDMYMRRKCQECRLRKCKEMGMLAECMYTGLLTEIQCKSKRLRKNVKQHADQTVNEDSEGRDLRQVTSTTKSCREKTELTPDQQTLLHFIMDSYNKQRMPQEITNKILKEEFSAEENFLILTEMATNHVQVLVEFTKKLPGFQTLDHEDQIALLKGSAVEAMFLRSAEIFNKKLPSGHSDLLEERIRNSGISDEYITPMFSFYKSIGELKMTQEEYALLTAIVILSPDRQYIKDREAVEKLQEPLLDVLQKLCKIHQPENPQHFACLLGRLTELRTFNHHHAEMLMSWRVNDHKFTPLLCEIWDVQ
Sequence of Vitamin D3 receptor (Homo sapiens) (P11473 whole entry, looked up): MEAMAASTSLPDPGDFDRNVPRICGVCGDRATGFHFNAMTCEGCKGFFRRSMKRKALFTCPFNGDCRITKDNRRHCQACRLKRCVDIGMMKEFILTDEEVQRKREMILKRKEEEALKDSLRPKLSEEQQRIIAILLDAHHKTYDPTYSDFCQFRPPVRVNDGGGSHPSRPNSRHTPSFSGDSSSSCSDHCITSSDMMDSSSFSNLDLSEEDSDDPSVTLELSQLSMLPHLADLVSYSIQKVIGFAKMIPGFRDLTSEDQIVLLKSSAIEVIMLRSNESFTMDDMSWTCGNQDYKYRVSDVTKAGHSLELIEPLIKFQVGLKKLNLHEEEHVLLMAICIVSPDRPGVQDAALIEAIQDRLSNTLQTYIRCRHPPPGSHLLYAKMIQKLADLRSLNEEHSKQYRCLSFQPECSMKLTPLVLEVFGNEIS

As to `CN(C)CCOc1ccccc1Cc1ccccc1`, the Potency result in experiment [1], in experiment [3], in experiment [5], in experiment [8], in experiment [9] and in [14] was “inactive” throughout. Further, the Potency result in [15] is “inactive”. Besides, the call in experiment [2], in experiment [4], in experiment [6], in experiment [7], in experiment [10] and in [11] was inactive. For the same compound, the outcome in experiment [12], in experiment [13] and in experiment [16] was inactive.
Take `CC1=NN(c2cc(Cl)c(S(=O)(=O)O)cc2Cl)C(=O)C1N=Nc1ccc(S(=O)(=O)O)cc1` (stereo not given): the Potency result in experiment [1], in [3], in [5], in experiment [8], in experiment [9] and in experiment [14] was “inactive” throughout. In experiment [15], the Potency entry was “inactive”. Also, the result in [17], in experiment [6], in [7], in experiment [10], in experiment [11] and in [12] was inactive. The compound was classed as inactive in experiment [13] and in experiment [16].
In the case of `CC1(C)O[C@@H]2C[C@H]3[C@@H]4CCC5=CC(=O)CC[C@]5(C)[C@@]4(F)[C@@H](O)C[C@]3(C)[C@]2(C(=O)CCl)O1`, the Potency entry in experiment [1], in [3], in [8] and in experiment [14] was “inactive” in each case. The call in experiment [18], in experiment [17], in experiment [6], in [10], in experiment [11] and in [12] was inactive. For the same compound, the call in experiment [13] and in experiment [16] was inactive. Further, in [15], the Potency was 13.3 µM (active).
As to `CCCCCCOc1ccc(N)cc1`, the Potency result in experiment [1], in [3], in experiment [9], in experiment [14] and in [15] was “inactive” each time. For the same compound, the result in experiment [19], in experiment [17], in experiment [6], in [7], in experiment [10] and in [11] was inactive. Also, the result in experiment [12], in experiment [13] and in experiment [16] was inactive.
Regarding `Cc1cccc(C)c1NC(=O)CN1CCCCCC1`, the Potency entry in experiment [1], in experiment [5], in experiment [8], in experiment [9], in experiment [14] and in experiment [15] was “inactive” throughout. The compound was classed as inactive in experiment [2], in experiment [4], in [6], in experiment [7], in [10] and in [11]. In addition, the result in [12], in [13] and in [16] was inactive.
Turning to `O=C(CC(=O)C(F)(F)F)c1ccccc1`, the Potency entry in experiment [1], in [3], in experiment [5], in experiment [8], in [9] and in experiment [14] was “inactive” in each case. Besides, the Potency result in experiment [15] is “inactive”. In addition, the call in experiment [2], in experiment [4], in experiment [17], in experiment [6], in experiment [7] and in experiment [10] was inactive. Moreover, the compound was called inactive in [11], in experiment [12], in [13] and in [16].
As to `CC1(O)CSC(C)(O)CS1` (stereo not given), the Potency result in [1], in [3], in experiment [5], in experiment [9], in experiment [14] and in experiment [15] was “inactive” in each case. Besides, the compound was called inactive in experiment [19], in experiment [17], in experiment [10], in experiment [11], in [12] and in experiment [13]. For the same compound, the result in experiment [16] was inactive.
Regarding `CCCCCCCCCCCCCCCCOP(=O)([O-])OCC[N+](C)(C)C`, the Potency result in experiment [1], in experiment [8], in experiment [14] and in experiment [15] was “inactive” in each case. For the same compound, the call in experiment [2], in experiment [4], in [17], in [6], in experiment [7] and in experiment [10] was inactive. The compound was classed as inactive in experiment [11], in experiment [12], in [13] and in experiment [16].
For the compound `CN(C)CC[C@@H](c1ccc(Cl)cc1)c1ccccn1`, the Potency result in [1], in [3], in experiment [5], in experiment [8], in [9] and in experiment [14] was “inactive” throughout. For the same compound, the Potency result in [15] was “inactive”. Also, the result in experiment [17], in [10], in [11], in experiment [12], in experiment [13] and in experiment [16] was inactive.
